# Data as given in PMC7862700, “An all-to-all approach to the identification of sequence-specific readers for epigenetic DNA modifications on cytosine”.
# Tests used:
# Assay in all cases: DAPPL (digital affinity profiling via proximity ligation, sequencing); 10 mM Tris-HCl pH 7.5, 50 mM NaCl, 1 mM DTT, 4% glycerol, room temperature, 30 min; GST-TFs on glutathione beads, 16-mer random dsDNA library, 0.1% formaldehyde crosslink after washing; high values mean tight binding
# FLI1 = molecular target: T1, FLI1 (Homo sapiens, UniProt Q01543 1-452); details: protein: recombinant; tags: N-terminal GST; dsDNA, one strand shown
# T1 sequence: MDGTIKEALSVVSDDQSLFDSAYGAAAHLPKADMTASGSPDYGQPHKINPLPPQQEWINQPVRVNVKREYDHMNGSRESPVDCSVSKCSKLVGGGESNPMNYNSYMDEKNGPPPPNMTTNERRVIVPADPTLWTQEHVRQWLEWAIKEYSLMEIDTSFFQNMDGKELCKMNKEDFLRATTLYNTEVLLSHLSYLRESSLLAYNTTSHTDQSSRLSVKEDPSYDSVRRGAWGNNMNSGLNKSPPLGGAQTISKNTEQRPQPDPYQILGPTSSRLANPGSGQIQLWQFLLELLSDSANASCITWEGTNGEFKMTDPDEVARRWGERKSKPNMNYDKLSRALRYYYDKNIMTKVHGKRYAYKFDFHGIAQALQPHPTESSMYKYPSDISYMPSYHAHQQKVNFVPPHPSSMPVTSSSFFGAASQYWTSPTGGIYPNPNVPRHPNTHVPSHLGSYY
# In short: (§1)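 Human transcription factors fused to GST were expressed in yeast, captured on glutathione beads, given DNA barcodes and pooled with a GST-only negative control. Pools were incubated with 200 nmole of a 16-mer random double-stranded DNA library in Tris/NaCl/DTT/glycerol buffer at room temperature for 30 min. They were then washed, crosslinked with 0.1% formaldehyde, proximity-ligated (BsaI/T4 ligase, 1 h, 37 °C), PCR-amplified and sequenced on an Illumina NextSeq500. Binding signal is each 6-mer's read frequency for a factor divided by its frequency for the GST control.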
# ELK1 = molecular target: T2, ELK1 (Homo sapiens, UniProt P19419 1-428); details: protein: recombinant; tags: N-terminal GST; dsDNA, one strand shown
# T2 sequence: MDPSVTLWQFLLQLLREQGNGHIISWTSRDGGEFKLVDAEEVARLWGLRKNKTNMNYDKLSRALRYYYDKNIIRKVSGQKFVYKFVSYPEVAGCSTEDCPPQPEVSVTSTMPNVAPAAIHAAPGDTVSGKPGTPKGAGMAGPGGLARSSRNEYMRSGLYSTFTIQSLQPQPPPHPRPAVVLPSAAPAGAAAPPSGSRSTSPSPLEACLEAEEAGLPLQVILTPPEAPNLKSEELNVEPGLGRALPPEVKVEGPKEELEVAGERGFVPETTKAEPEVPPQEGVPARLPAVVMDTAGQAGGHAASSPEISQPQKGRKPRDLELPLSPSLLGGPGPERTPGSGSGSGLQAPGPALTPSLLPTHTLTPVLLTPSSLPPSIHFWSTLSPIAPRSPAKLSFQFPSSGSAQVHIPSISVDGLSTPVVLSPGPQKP
# In short: as §1
# GABPA = molecular target: T3, GABPA (Homo sapiens, UniProt Q06546 1-454); details: protein: recombinant; tags: N-terminal GST; dsDNA, one strand shown
# T3 sequence: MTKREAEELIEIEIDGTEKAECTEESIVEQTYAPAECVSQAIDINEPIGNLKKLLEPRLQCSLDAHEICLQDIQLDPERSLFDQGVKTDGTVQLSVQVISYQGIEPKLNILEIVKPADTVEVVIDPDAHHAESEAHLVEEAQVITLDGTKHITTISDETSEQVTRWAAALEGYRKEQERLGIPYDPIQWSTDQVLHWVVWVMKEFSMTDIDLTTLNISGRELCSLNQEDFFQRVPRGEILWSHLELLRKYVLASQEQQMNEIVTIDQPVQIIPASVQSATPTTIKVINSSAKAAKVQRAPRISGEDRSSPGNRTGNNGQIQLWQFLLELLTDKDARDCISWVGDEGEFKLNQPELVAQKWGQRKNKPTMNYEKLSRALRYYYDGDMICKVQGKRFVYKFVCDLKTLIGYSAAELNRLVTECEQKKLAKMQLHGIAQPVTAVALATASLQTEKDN
# In short: as §1
# ERG = molecular target: T4, ERG (Homo sapiens, UniProt P11308 1-479); details: protein: recombinant; tags: N-terminal GST; dsDNA, one strand shown
# T4 sequence: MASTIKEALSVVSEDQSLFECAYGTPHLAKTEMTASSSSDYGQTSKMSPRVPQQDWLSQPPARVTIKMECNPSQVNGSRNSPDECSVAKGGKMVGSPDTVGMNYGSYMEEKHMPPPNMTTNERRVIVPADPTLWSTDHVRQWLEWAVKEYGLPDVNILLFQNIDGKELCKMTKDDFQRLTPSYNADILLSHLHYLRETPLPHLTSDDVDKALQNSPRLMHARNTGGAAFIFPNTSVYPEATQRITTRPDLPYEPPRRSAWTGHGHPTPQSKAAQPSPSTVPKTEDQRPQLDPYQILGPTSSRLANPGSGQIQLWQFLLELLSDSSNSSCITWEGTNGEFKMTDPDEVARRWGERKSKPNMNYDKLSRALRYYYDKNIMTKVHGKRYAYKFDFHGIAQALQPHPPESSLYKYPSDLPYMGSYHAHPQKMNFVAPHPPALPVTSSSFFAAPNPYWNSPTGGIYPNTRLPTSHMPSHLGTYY
# In short: as §1
# ELF1 = ELF1 (Homo sapiens, UniProt P32519 1-619); details: protein: recombinant; tags: N-terminal GST; dsDNA, one strand shown
# In short: as §1
# EHF = molecular target: T5, EHF (Homo sapiens, UniProt Q9NZC4 1-300); details: protein: recombinant; tags: N-terminal GST; dsDNA, one strand shown
# T5 sequence: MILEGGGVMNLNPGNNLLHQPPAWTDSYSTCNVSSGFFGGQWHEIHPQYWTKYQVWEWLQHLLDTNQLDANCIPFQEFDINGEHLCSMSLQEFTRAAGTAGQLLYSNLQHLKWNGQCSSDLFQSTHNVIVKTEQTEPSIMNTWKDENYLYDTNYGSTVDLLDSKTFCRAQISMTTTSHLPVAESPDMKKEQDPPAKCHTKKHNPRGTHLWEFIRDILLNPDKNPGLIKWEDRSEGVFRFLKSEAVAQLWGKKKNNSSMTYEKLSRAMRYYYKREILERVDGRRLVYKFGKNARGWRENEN
# In short: as §1
# SPI1 = SPI1 (Homo sapiens, UniProt P17947 1-270); details: protein: recombinant; tags: N-terminal GST; dsDNA, one strand shown
# In short: as §1
# SPIB = SPIB (Homo sapiens, UniProt Q01892 1-262); details: protein: recombinant; tags: N-terminal GST; dsDNA, one strand shown
# In short: as §1
# ELK3 = molecular target: T6, ELK3 (Homo sapiens, UniProt P41970 1-407); details: protein: recombinant; tags: N-terminal GST; dsDNA, one strand shown
# T6 sequence: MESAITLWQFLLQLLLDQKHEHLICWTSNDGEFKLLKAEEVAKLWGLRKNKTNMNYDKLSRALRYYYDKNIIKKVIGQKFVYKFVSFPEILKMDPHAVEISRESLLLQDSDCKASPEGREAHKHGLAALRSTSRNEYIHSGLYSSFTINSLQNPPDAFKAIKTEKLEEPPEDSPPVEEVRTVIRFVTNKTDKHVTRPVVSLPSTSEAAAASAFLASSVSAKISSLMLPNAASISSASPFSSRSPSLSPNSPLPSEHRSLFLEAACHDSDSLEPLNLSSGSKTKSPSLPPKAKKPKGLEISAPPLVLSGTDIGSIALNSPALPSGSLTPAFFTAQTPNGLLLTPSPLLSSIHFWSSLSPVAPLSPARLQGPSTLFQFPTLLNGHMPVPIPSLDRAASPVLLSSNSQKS
# In short: as §1
# FEV = molecular target: T7, FEV (Homo sapiens, UniProt Q99581 1-238); details: protein: recombinant; tags: N-terminal GST; dsDNA, one strand shown
# T7 sequence: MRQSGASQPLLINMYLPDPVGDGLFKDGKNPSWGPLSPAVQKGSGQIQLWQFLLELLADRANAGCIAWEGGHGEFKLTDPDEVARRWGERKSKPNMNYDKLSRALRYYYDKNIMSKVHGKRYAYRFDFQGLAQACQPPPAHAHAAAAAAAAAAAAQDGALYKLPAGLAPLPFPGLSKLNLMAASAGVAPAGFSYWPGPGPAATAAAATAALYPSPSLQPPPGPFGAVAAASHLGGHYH
# In short: as §1
# ETV5 = ETV5 (Homo sapiens, UniProt P41161 1-510); details: protein: recombinant; tags: N-terminal GST; dsDNA, one strand shown
# In short: as §1
# HSF1 = HSF1 (Homo sapiens, UniProt Q00613 1-529); details: protein: recombinant; tags: N-terminal GST; chain copies: 3; dsDNA, one strand shown
# In short: as §1
# SPIC = molecular target: T8, SPIC (Homo sapiens, UniProt Q8N5J4 1-248); details: protein: recombinant; tags: N-terminal GST; dsDNA, one strand shown
# T8 sequence: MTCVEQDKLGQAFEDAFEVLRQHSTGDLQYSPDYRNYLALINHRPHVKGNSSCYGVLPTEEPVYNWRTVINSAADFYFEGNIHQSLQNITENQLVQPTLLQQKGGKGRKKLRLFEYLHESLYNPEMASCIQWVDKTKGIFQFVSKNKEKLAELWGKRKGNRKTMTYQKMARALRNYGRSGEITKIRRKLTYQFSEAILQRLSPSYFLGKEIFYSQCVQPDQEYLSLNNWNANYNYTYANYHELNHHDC
# In short: as §1
# ELF4 = ELF4 (Homo sapiens, UniProt Q99607 1-663); details: protein: recombinant; tags: N-terminal GST; dsDNA, one strand shown
# In short: as §1
# ELK4 = molecular target: T9, ELK4 (Homo sapiens, UniProt P28324-2 1-405); details: protein: recombinant; tags: N-terminal GST; dsDNA, one strand shown
# T9 sequence: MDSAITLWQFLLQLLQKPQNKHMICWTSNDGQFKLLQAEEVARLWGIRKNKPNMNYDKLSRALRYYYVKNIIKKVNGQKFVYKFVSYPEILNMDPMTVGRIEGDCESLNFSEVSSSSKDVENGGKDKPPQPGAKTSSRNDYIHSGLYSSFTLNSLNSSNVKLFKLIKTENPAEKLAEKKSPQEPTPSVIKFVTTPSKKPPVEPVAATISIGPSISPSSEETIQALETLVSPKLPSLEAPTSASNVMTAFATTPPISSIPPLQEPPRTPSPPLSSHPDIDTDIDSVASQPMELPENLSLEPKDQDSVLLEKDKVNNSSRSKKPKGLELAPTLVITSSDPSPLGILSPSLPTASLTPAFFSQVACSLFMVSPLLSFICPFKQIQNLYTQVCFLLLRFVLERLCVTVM
# In short: as §1
# ETV2 = molecular target: T10, ETV2 (Homo sapiens, UniProt O00321 1-342); details: protein: recombinant; tags: N-terminal GST; dsDNA, one strand shown
# T10 sequence: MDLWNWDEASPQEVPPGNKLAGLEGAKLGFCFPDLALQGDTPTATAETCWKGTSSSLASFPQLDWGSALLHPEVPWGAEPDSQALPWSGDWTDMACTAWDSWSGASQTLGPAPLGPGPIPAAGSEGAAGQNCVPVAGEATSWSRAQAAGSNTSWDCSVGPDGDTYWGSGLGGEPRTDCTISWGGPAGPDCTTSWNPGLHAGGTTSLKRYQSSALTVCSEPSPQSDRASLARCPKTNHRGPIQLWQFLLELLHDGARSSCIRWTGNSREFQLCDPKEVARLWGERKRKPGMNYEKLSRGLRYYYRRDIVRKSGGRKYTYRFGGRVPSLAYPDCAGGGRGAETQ
# In short: as §1
# ELF3 = molecular target: T11, ELF3 (Homo sapiens, UniProt P78545 1-371); details: protein: recombinant; tags: N-terminal GST; dsDNA, one strand shown
# T11 sequence: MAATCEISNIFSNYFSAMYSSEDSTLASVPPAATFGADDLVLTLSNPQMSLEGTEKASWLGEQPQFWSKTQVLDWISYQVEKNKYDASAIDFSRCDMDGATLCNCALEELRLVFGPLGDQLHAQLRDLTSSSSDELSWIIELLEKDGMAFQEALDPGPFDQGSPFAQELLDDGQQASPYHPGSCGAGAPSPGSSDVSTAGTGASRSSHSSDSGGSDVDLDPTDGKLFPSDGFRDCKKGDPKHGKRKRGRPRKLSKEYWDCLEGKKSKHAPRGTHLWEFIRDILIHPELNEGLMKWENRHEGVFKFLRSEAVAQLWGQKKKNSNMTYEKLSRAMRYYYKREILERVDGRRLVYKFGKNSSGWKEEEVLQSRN
# In short: as §1
# CRX = CRX (Homo sapiens, UniProt O43186 1-299); details: protein: recombinant; tags: N-terminal GST; dsDNA, one strand shown
# In short: as §1
# ETV1 = ETV1 (Homo sapiens, UniProt P50549 1-477); details: protein: recombinant; tags: N-terminal GST; dsDNA, one strand shown
# In short: as §1
# Chain of SPIB (Q01892 whole entry): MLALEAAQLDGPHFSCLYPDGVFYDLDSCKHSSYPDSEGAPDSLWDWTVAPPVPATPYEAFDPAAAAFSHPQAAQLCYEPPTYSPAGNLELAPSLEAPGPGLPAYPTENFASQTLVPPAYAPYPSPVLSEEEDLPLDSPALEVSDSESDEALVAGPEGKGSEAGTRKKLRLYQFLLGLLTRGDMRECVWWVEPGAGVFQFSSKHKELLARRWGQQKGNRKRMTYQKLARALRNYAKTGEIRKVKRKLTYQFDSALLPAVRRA
# Chain of ETV1 (P50549 whole entry): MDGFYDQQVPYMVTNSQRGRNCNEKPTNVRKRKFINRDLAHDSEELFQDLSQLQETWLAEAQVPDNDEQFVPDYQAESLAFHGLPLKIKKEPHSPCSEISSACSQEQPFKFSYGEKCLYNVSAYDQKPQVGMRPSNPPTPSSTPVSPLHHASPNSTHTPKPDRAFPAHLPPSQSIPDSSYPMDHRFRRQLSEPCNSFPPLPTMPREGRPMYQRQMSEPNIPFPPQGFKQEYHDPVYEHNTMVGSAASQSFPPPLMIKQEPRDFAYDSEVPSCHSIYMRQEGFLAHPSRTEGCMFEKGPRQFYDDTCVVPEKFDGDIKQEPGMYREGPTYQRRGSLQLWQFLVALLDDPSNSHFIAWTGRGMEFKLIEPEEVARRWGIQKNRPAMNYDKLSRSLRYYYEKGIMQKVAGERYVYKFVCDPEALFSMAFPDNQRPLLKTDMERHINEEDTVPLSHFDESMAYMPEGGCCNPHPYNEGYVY
# Chain of ELF1 (P32519 whole entry): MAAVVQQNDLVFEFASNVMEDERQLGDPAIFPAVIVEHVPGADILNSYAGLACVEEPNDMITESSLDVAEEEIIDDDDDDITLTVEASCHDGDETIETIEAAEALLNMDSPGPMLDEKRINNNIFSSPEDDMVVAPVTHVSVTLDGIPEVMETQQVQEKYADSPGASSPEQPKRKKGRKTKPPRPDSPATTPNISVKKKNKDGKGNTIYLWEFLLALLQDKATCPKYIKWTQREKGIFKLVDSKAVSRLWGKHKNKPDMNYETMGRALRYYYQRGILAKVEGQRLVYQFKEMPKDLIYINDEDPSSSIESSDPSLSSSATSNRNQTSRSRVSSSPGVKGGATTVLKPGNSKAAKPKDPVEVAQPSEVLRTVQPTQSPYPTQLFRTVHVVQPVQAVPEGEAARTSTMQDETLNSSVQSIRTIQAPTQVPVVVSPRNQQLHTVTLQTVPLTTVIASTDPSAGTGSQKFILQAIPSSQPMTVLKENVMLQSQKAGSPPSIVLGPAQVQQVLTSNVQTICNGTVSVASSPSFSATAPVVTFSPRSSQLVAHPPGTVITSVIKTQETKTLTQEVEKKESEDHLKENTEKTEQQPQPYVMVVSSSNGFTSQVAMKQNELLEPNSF
# Chain of HSF1 (Q00613 whole entry): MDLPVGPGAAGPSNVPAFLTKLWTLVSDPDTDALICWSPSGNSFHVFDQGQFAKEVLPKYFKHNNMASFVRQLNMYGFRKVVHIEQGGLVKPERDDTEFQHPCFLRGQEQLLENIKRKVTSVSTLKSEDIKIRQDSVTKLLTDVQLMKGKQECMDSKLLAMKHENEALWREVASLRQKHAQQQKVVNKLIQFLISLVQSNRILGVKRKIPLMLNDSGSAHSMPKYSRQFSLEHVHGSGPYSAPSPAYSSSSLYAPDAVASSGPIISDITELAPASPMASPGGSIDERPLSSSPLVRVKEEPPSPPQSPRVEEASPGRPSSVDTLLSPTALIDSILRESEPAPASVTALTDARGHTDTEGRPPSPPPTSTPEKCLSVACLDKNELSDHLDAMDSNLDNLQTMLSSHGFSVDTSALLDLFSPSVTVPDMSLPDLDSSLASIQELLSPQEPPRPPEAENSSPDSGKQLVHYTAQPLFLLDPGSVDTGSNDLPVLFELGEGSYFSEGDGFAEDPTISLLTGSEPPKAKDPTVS
# Chain of CRX (O43186 whole entry): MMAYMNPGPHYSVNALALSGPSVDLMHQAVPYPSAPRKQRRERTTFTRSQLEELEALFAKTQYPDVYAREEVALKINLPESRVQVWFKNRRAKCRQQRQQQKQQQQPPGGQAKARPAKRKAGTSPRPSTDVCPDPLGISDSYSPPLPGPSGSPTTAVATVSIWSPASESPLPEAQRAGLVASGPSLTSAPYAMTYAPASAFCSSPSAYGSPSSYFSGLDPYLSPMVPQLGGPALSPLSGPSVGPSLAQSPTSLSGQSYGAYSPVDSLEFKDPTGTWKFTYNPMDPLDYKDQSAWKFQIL
# Chain of ETV5 (P41161 whole entry): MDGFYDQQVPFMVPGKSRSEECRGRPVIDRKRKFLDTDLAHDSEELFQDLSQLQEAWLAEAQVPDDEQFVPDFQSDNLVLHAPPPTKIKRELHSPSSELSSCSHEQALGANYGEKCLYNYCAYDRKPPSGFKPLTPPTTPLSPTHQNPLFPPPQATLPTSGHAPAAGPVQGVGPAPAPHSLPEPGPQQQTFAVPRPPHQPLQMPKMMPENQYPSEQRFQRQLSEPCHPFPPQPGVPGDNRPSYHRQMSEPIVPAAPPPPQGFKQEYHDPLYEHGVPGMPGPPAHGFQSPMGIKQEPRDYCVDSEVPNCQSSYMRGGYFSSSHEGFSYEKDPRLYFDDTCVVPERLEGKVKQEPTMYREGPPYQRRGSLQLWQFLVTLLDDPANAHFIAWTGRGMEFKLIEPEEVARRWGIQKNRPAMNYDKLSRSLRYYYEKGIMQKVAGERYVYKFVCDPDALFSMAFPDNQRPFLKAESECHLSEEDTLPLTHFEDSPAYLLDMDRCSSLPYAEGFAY
# Chain of ELF4 (Q99607 whole entry): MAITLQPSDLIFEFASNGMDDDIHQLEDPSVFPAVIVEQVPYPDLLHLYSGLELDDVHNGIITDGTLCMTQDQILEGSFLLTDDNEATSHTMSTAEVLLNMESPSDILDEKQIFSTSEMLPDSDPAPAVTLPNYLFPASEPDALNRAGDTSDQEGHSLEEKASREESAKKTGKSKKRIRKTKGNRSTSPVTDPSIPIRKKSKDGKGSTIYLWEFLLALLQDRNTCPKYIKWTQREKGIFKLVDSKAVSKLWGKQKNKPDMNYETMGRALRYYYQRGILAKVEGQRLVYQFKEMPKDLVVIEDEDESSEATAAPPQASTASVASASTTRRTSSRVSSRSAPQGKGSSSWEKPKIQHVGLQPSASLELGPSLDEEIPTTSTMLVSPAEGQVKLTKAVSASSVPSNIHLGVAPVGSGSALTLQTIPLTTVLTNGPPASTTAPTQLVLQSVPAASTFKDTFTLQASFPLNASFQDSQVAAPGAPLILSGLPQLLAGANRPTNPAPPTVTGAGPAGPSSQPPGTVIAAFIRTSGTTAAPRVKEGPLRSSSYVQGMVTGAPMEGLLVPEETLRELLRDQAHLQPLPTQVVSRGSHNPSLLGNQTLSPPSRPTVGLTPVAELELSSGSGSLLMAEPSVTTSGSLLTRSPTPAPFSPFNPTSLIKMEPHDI
sequence,measurement,setting,value
AACCCG,binding signal,FLI1,"1.36 fold enrichment (6-mer frequency, TF over GST control)"
same,binding signal,ELK1,"1.44 fold enrichment (6-mer frequency, TF over GST control)"
same,binding signal,GABPA,"1.31 fold enrichment (6-mer frequency, TF over GST control)"
same,binding signal,ERG,"1.46 fold enrichment (6-mer frequency, TF over GST control)"
same,binding signal,ELF1,"1.5 fold enrichment (6-mer frequency, TF over GST control)"
same,binding signal,EHF,"1.54 fold enrichment (6-mer frequency, TF over GST control)"
same,binding signal,SPI1,"1.36 fold enrichment (6-mer frequency, TF over GST control)"
same,binding signal,SPIB,"1.46 fold enrichment (6-mer frequency, TF over GST control)"
same,binding signal,ELK3,"1.49 fold enrichment (6-mer frequency, TF over GST control)"
same,binding signal,FEV,"1.44 fold enrichment (6-mer frequency, TF over GST control)"
same,binding signal,ETV5,"1.51 fold enrichment (6-mer frequency, TF over GST control)"
same,binding signal,HSF1,"1.07 fold enrichment (6-mer frequency, TF over GST control)"
same,binding signal,SPIC,"1.47 fold enrichment (6-mer frequency, TF over GST control)"
same,binding signal,ELF4,"1.51 fold enrichment (6-mer frequency, TF over GST control)"
same,binding signal,ELK4,"1.26 fold enrichment (6-mer frequency, TF over GST control)"
same,binding signal,ETV2,"1.47 fold enrichment (6-mer frequency, TF over GST control)"
same,binding signal,ELF3,"1.6 fold enrichment (6-mer frequency, TF over GST control)"
same,binding signal,CRX,"1.2 fold enrichment (6-mer frequency, TF over GST control)"
same,binding signal,ETV1,"1.58 fold enrichment (6-mer frequency, TF over GST control)"
